Compounds with a hit are over-represented: about 4% of the library has one in this group of screens.
Anthrax LF prot: inhibitors of Bacillus anthracis lethal factor protease. inhibition, % at 10 µM. multiplex microsphere protease cleavage assay, LF. actives 0.12% (n = 360,000). AID 588501. P15917; further: plate controls were buffer without enzyme for full effect and enzyme alone for no effect
BoNT A protease: BoNT A light chain protease inhibition; AID 588499; actives 0.17% (n = 360,000); multiplex microsphere protease substrate cleavage, flow cytometry; inhibition, % at 10 µM; further: plate controls were buffer without enzyme for full effect and enzyme alone for no effect
Autofluor counter: flagged as autofluorescent in microsphere protease counterscreen | fluorescence intensity (concentration not given with the values) | actives 3.1% (n = 360,000) | compound autofluorescence counterscreen, microsphere flow cytometry; hits give high values; in the data active means fluorescence intensity above about 16000; inconclusive means no clear call, values can overlap the other calls
MazEF act: MazEF (E. coli) toxin RNase activation. P0AE70. AID 504720. FAM/BHQ RNA-DNA oligo cleavage fluorescence, 5 h. actives 0.32% (n = 350,000). activation, % at 20 µM; in the data active means activation above about 50%
DUSP3 inh: inhibitors of human VHR1 phosphatase (DUSP3) | recombinant VHR phosphatase, pNPP absorbance | inhibition, % at 13.3 µM | actives 0.52% (n = 290,000); in the data active means inhibition above about 50%
BoNT-F LC inh: blocks Botulinum neurotoxin F light chain protease. Multiplex microsphere protease cleavage assay, flow cytometry. inhibition, % at 10 µM. actives 0.22% (n = 360,000). AID 588497; in the data active means inhibition above about 35%, passing the limit was not always enough; inconclusive means no clear call, values can overlap the other calls; further: plate controls were buffer without enzyme for full effect and enzyme alone for no effect
* hit, by the source's call; ? = inconclusive; · = no result given. Unless noted, no stated cut-off is given here; in the data, active means inhibition above about 30%; inconclusive means no clear call, values can overlap the other calls; inactive means below that.

SMILES	Anthrax LF prot	BoNT A protease	Autofluor counter	MazEF act	DUSP3 inh	BoNT-F LC inh
C=CCSc1nc2sc3c(c2c(=O)n1CC)CCc1ccccc1-3	-1.6	2.6	15379	5.1	14.3	1.8
CCN1/C(=C/c2ccc3cc(C)cc(C)c3[n+]2CC)Sc2cc(C)ccc21	-89.3	27.3	8167	30.2	23.4	-96.6
CCOC(=O)C1CCCN(Cc2ccccc2F)C1 (stereo not drawn)	-2.9	-0.3	7488	8.7	6.4	0.2
O=C(CSc1ncccn1)Nc1cccc2ccccc12	-1.8	-1.4	4636	2.1	-7.5	-9.0
CCOc1ccc(NC(=O)CSc2nc3ccsc3c(=O)n2CCCCCC(=O)O)cc1	1.1	0.3	3812	-2.0	·	-7.8
Nc1nc2c(ncn2COCCO)c(=O)[nH]1	-4.0	-0.2	5040	-2.3	4.7	3.0
CCOC(=O)c1ccc(NC(=O)NC(C)C2CCCO2)cc1 (stereo not drawn)	-0.8	2.6	21999*	0.8	3.5	3.7
Cc1ccc(C)c(NC(=O)C2C3C=CC(O3)C2C(=O)O)c1 (stereo not drawn)	25.2	-1.7	3936	1.4	-17.8	?
Cc1cccc(S(=O)(=O)c2c(N)n(/N=C/c3ccco3)c3nc4ccccc4nc23)c1	-1.3	2.6	22583*	4.0	17.4	4.7
CC1CCCCC1NC1=NCCCS1 (stereo not drawn)	·	·	·	·	53.6*	·
O=c1c(C(c2ccc(F)cc2)c2c(O)nc3n(c2=O)CCS3)c(O)nc2n1CCS2	9.8	4.1	4410	288.6*	-11.3	?
O=c1oc2ccccc2cc1-c1nc2c(s1)CCCC2	6.9	?	23234*	-9.6	-7.1	5.6
N#Cc1ccccc1Sc1ccccc1N	-5.4	-0.7	7710	-4.3	18.6	7.8
O=C(NCc1n[nH]c(=S)n1Cc1ccccc1)c1ccccc1	-4.5	0.0	4204	4.5	15.2	1.5
COC(=O)c1cn(CCOc2ccc(C)cc2)c2ccccc12	-2.7	-1.9	22793*	-0.8	-2.5	-3.2
COc1cccc(C(=O)Nc2cc(-c3cn4cccnc4n3)ccc2C)c1	-4.5	1.0	4459	0.8	14.4	1.6
Cc1cc(Cl)ccc1OC(C)c1nnc(N)s1 (stereo not drawn)	-2.3	-0.8	16493*	-15.2	-6.1	-1.2
CCN1CCN(C(c2ccccc2)c2nnnn2Cc2ccc3c(c2)OCO3)CC1 (stereo not drawn)	0.1	-0.1	4156	12.8	52.2*	0.3
CCCCN1C(=O)C(=O)N(CC(=O)c2ccc[nH]2)C1=O	·	·	·	1.5	·	·
Cc1ccc(-c2nc(CSCC(=O)NCCN3CCN(Cc4ccccc4)CC3)c(C)o2)cc1	-2.7	-2.9	17085*	-5.4	25.0	-5.3
CC1=Nc2cc(C(=O)NCCCN3CCN(C)CC3)ccc2Sc2ccc(C)cc21	1.7	0.1	5821	12.3	10.8	-3.4
Cc1coc(NC(=O)CSc2nc(-c3ccc(Cl)cc3)cc(C(F)(F)F)c2C#N)n1	0.9	0.7	16407*	-8.5	10.5	0.2
O=c1oc(/C=C/c2ccco2)nc2sc3c(c12)CCC3	-3.5	0.0	2693	141.1*	18.9	-21.6
Cc1ccccc1NC(=O)CSc1nc(N)c(C#N)cc1C#N	-2.1	0.0	16586*	-3.2	15.5	0.0
O=C(c1c(F)c(F)c(F)c(F)c1F)N1CCN(c2cccc(C(F)(F)F)c2)CC1	3.5	0.1	9355	3.3	-11.2	-2.8
SMILES	Anthrax LF prot	BoNT A protease	Autofluor counter	MazEF act	DUSP3 inh	BoNT-F LC inh
CCOC(=O)c1sc2nc[nH]c(=O)c2c1C	2.7	0.4	2413	0.7	-8.3	3.0
CC(C)CN(CC(C)C)C(=S)Nc1ccc(Cl)cc1	-5.5	-0.4	3203	-17.9	31.9	-6.9
CCN1CCN(c2cc(N3CCCC3)c(F)cc2[N+](=O)[O-])CC1	-0.4	-1.0	10198	1.5	8.4	2.2
COc1ccc(-c2nc3c4ccccc4ccn3c2Cc2ccsc2)cc1OC	-1.0	2.5	6366	·	·	-0.3
O=C(c1cccs1)N1CCN(CCc2ccccc2)CC1	1.0	-1.3	21277*	1.4	26.3	-3.3
CCOC(=O)c1oc2ccccc2c1NC(=O)c1ccc(S(=O)(=O)N(C)C)cc1	-6.9	6.1	20341*	-20.7	6.0	8.1
CCOC(=O)Oc1ccc2c(=O)c(Oc3cc(C)cc(C)c3)coc2c1	-1.2	?	22166*	0.8	46.5	1.7

Screening results deposited in PubChem BioAssay by several laboratories.
